Test results from PubChem BioAssay (EPA / NIEHS).
Inconclusive results are not listed. Activity calls are given as the source filed them. How the source made its calls, unless noted: active means hit-call score of the fitted dose curve at least 0.9, where 1 is the maximum; inactive means score below 0.9.

Assays:
[1] = read-out: succinate dehydrogenase complex iron sulfur subunit B (SDHB), SDHB (gene 6390); assay: LTEA_HepaRG_SDHB: Life Technologies and Expression Analysis (LTEA) Assay for succinate dehydrogenase complex iron sulfur subunit B (SDHB) using HepaRG (AID 2283528); details: mRNA level, 48 h; actives raise or lower the signal
Method in brief: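 SDHB transcript level read by TaqMan qRT-PCR, housekeeping-normalised (ACTB, GAPDH, POLR2A), after 48 h chemical treatment of plated HepaRG cells; eight concentrations top 100 uM, half-log steps, 0.5% DMSO, duplicates; fitted both directions against DMSO.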

[2] = read-out: Signal transducer and activator of transcription 3 (Homo sapiens) (UniProt P40763); assay: LTEA_HepaRG_STAT3: Life Technologies and Expression Analysis (LTEA) Assay for Signal transducer and activator of transcription (STAT3) using HepaRG (AID 2283529); details: mRNA level, 48 h; actives raise or lower the signal
Method in brief: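 In this transcriptional endpoint, HepaRG cultures receive test chemicals at up to 100 uM for 48 h, tested in duplicate. STAT3 mRNA is normalized to ACTB, GAPDH and POLR2A.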

[3] = read-out: solute carrier (SLCO1B1), SLCO1B1 (gene 10599); assay: LTEA_HepaRG_SLCO1B1: Life Technologies and Expression Analysis (LTEA) Assay for solute carrier (SLCO1B1) using HepaRG (AID 2283530); details: mRNA level, 48 h; actives raise or lower the signal
Method in brief: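 HepaRG, serum-free induction medium, 48 h dosing, 8-pt half-log from 100 uM, 0.5% DMSO vehicle, duplicates. Readout: SLCO1B1 mRNA, qRT-PCR, ACTB/GAPDH/POLR2A normalization; up or down fit vs DMSO.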

[4] = read-out: sulfotransferase 2A1 (SULT2A1), SULT2A1 (gene 6822); assay: LTEA_HepaRG_SULT2A1: Life Technologies and Expression Analysis (LTEA) Assay for sulfotransferase 2A1 (SULT2A1) using HepaRG (AID 2283531); details: mRNA level, 48 h; actives raise or lower the signal
Method in brief: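 Transcript levels of SULT2A1, quantified by qRT-PCR and normalized to three housekeeping genes, serve as the readout. Human HepaRG cultures receive test chemicals for 48 h at up to 100 uM in half-log steps, with 0.5% DMSO vehicle.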

[5] = read-out: Transforming Growth Factor (TGFA), TGFA (gene 7039); assay: LTEA_HepaRG_TGFA: Life Technologies and Expression Analysis (LTEA) Assay for Transforming Growth Factor (TGFA) using HepaRG (AID 2283532); details: mRNA level, 48 h; actives raise or lower the signal
Method in brief: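 Gene expression of TGFA was quantified by qRT-PCR after human HepaRG cells were treated for 48 h with test chemicals (eight concentrations, highest 100 uM, 0.5% DMSO). Activity in either direction was fitted relative to DMSO.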

[6] = read-out: Transforming Growth Factor (TGFB1), TGFB1 (gene 7040); assay: LTEA_HepaRG_TGFB1: Life Technologies and Expression Analysis (LTEA) Assay for Transforming Growth Factor (TGFB1) Transporter using HepaRG (AID 2283533); details: mRNA level, 48 h; actives raise or lower the signal
Method in brief: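 HepaRG, 48 h post-plating, switched to serum-free induction medium; chemicals 100 uM top, half-log, 8 pts, 0.5% DMSO, dup; 48 h exposure; RNA → Fluidigm TaqMan qRT-PCR; norm ACTB/GAPDH/POLR2A; bidirectional fit vs DMSO.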

TIMP1, TIMP1 (gene 7076) = assay: LTEA_HepaRG_TIMP1: Life Technologies and Expression Analysis (LTEA) Assay for TIMP1 using HepaRG (AID 2283534); details: mRNA level, 48 h; actives raise or lower the signal
Method in brief: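 Readout is TIMP1 mRNA level measured by qRT-PCR and normalized to three housekeeping genes. Human HepaRG cells were treated for 48 h in duplicate at eight concentrations up to 100 uM (0.5% DMSO); gain or loss fitted against DMSO.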

[7] = read-out: Thyroid Hormone Responsive (THRSP), THRSP (gene 7069); assay: LTEA_HepaRG_THRSP: Life Technologies and Expression Analysis (LTEA) Assay for Thyroid Hormone Responsive (THRSP) using HepaRG (AID 2283536); details: mRNA level, 48 h; actives raise or lower the signal
Method in brief: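 Cell model: human HepaRG, approx. 100,000 cells/well, 0.5% DMSO vehicle. Exposure lasts 48 h; phenobarbital 1 mM serves as induction positive control. Gene expression is measured by qRT-PCR against three endogenous control genes.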

[8] = read-out: UDP glucuronosyltransferase (UGT1A1), UGT1A1 (gene 54658); assay: LTEA_HepaRG_UGT1A1: Life Technologies and Expression Analysis (LTEA) Assay for UDP glucuronosyltransferase (UGT1A1) using HepaRG (AID 2283538); details: mRNA level, 48 h; actives raise or lower the signal
Method in brief: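 HepaRG, 48 h chemical exposure (top 100 uM, half-log 8-pt, 0.5% DMSO vehicle), duplicate wells; qRT-PCR (TaqMan, Fluidigm array) for UGT1A1 mRNA, housekeeping-normalized; bidirectional curve fit vs DMSO baseline.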

[9] = read-out: UDP glucuronosyltransferase (UGT1A6), UGT1A6 (gene 54578); assay: LTEA_HepaRG_UGT1A6: Life Technologies and Expression Analysis (LTEA) Assay for UDP glucuronosyltransferase (UGT1A6) using HepaRG (AID 2283539); details: mRNA level, 48 h; actives raise or lower the signal
Method in brief: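 HepaRG, 48 h post-plating switch to serum-free induction medium; chemical 48 h, 100 uM top, half-log x8, duplicate, 0.5% DMSO. Phenobarbital 1mM induction control. UGT1A6 mRNA by TaqMan qRT-PCR; gain/loss fit vs DMSO.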

[10] = read-out: X-box binding protein 1 (XBP1), XBP1 (gene 7494); assay: LTEA_HepaRG_XBP1: Life Technologies and Expression Analysis (LTEA) Assay for X-box binding protein 1 (XBP1) using HepaRG (AID 2283540); details: mRNA level, 48 h; actives raise or lower the signal
Method in brief: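 Transcript levels of XBP1, measured by qRT-PCR and normalised to three housekeeping genes, were fitted bidirectionally relative to 0.5% DMSO controls. Human HepaRG cells received eight-point half-log dilutions from 100 uM for 48 h.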

[11] = LTEA_HepaRG_LDH_cytotoxicity: Cytotoxicity Assessment in the Life Technologies and Expression Analysis (LTEA) Assay (AID 2283563; active means hit-call score of the fitted dose curve at least 0.9, where 1 is the maximum;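 on AC50: LDH activity released into spent culture medium as a marker of cell death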)
Method in brief: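 Cells were thawed and plated for 48 h. Medium was then replaced with serum-free induction medium. Chemicals (8 half-log points, maximum 100 uM, 0.5% DMSO) were added in duplicate for 48 h, after which spent medium was assayed for LDH.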

[12] = ATG_XTT_Cytotoxicity: Cytotoxicity Assessment in the Attagene TRANS-FACTORIAL HepG2 Assay (AID 2283584; active means hit-call score of the fitted dose curve at least 0.9, where 1 is the maximum;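 on AC50: cells exposed to compound for 24 h before reading; active means loss of viability signal versus DMSO baseline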)
Method in brief: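 Cells: human HepG2, transiently transfected with MRTU reporter constructs. Exposure 24 h. Readout: XTT, cell number. Baseline/neg ctrl DMSO; loss-of-signal scored.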

[13] = read-out: Cellular tumor antigen p53 (Homo sapiens) (UniProt P04637); assay: LTEA_HepaRG_TP53: Life Technologies and Expression Analysis (LTEA) Assay for Tumor Protein P53 (TP53) using HepaRG (AID 2283537); details: mRNA level, 48 h; actives raise or lower the signal
Method in brief: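 TP53 transcript measured by qRT-PCR, normalized to three housekeeping genes, after 48 h treatment of human HepaRG cultures with chemicals from 100 uM downward in half-log steps (0.5% DMSO vehicle, serum-free induction medium). Up- or down-regulation fitted against DMSO.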

[14] = TOX21_p53_BLA_p2_viability: Viability Assessment in the Tox21 HCT-116 p53 Agonism Beta-lactamase Assay, Phase 2 (AID 2283591; active means hit-call score of the fitted dose curve at least 0.9, where 1 is the maximum;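 further: compound exposure lasted 16 h at 37 °C; actives lower the ATP signal meaning cytotoxicity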)
Method in brief: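 HCT-116 p53-bla cells (4000/well) rested 5 h at 37C, then received compounds in DMSO (217-fold dilution) for 16 h at 37C, 5% CO2. After the CCF4 read, CellTiter-Glo was added; ATP luminescence was read after 30 min at room temperature.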

[15] = target: Cellular tumor antigen p53 (Homo sapiens) (UniProt P04637); assay: TOX21_p53_BLA_p2_ratio: Tox21 HCT-116 p53 Agonism Beta-lactamase Assay, Ratio, Phase 2 (AID 2283592; active means hit-call score of the fitted dose curve at least 0.9, where 1 is the maximum)
Method in brief: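 Plated HCT116 p53-bla cells (4000/well) received compound after 5 h, then 16 h at 37C/5% CO2. CCF4-AM added, 2 h RT. Ratio of 460 to 530 nm emission taken as the p53 reporter signal.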

[16] = TOX21_p53_BLA_p3_viability: Viability Assessment in the Tox21 HCT-116 p53 Agonism Beta-lactamase Assay, Phase 3 (AID 2283593; active means hit-call score of the fitted dose curve at least 0.9, where 1 is the maximum;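 further: cells exposed to compound for 16 h before reading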)
Method in brief: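 HCT-116 cells (4000/well) rested 5 h at 37C, then got DMSO compounds by pin tool (217-fold dilution) for 16 h at 37C, 5% CO2. After the bla read, CellTiter-Glo was added and luminescence read at 30 min, room temperature.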

[17] = TOX21_p53_BLA_p4_viability: Viability Assessment in the Tox21 HCT-116 p53 Agonism Beta-lactamase Assay, Phase 4 (AID 2283597; active means hit-call score of the fitted dose curve at least 0.9, where 1 is the maximum;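 further: hits lower the luminescence signal meaning cytotoxicity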)
Method in brief: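 Readout: ATP luminescence (CellTiter-Glo), measured 30 min after reagent addition at RT. The reagent followed a 2 h CCF4-AM incubation, and the cells had been exposed to compound for 16 h at 37C.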

Measured: AC50

Chain of Signal transducer and activator of transcription 3 (Homo sapiens) (P40763 whole entry, looked up): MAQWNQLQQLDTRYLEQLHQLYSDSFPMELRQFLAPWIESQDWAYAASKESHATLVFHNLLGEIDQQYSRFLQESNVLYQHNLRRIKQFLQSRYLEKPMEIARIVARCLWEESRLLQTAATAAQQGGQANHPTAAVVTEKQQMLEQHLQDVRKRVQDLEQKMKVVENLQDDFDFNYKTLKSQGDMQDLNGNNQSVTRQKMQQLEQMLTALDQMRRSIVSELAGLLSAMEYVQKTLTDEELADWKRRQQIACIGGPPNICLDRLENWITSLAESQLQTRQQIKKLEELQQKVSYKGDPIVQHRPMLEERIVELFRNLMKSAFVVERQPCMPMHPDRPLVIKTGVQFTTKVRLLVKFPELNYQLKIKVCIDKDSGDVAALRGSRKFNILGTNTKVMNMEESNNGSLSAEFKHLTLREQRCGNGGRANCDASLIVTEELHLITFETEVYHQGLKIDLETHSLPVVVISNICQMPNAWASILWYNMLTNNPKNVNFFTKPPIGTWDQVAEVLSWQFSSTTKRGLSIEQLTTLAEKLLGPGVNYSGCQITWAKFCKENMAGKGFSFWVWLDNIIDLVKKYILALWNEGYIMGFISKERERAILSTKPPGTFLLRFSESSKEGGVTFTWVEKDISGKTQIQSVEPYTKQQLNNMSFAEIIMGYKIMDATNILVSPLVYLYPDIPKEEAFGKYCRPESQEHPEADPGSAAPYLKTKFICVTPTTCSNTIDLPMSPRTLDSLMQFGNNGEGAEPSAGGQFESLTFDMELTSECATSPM
Chain of Cellular tumor antigen p53 (Homo sapiens) (P04637 whole entry, looked up): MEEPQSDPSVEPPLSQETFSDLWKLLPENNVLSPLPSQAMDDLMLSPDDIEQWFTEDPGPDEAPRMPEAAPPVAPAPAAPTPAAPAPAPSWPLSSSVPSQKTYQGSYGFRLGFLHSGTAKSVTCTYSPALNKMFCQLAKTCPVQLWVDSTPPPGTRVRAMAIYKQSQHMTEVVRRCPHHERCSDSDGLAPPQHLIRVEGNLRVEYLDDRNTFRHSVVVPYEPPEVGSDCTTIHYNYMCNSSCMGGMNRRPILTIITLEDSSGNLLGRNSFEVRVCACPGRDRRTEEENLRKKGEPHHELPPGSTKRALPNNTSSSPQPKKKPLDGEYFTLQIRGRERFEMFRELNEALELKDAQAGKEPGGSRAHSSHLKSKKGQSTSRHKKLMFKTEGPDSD

Cc1ccc(-c2cc(C(F)(F)F)nn2-c2ccc(S(N)(=O)=O)cc2)cc1
inactive: [1] | [3] | [7]
active: [2] 89.2 µM | [4] 83.6 µM | [5] 73.1 µM | [6] 84.2 µM | TIMP1, TIMP1 (gene 7076) 88 µM | [8] 86.3 µM | [9] 71.6 µM | [10] 50 µM | [11] 74.4 µM | [12] 149 µM

CCCCCCCCCCCCCCCCO
active: [4] 50 µM
not listed: [13] | [14] | [15] | [16] | [17]
inactive: all other assays above

COc1ccc(OC(F)(F)F)cc1CN[C@H]1CCCN[C@H]1c1ccccc1
active: [2] 73.4 µM | [4] 81.2 µM | [13] 77.7 µM | [8] 83.8 µM | [9] 89.9 µM | [11] 73.6 µM | [14] 69.3 µM | [17] 62.1 µM
not listed: [10] | [12]
inactive: all other assays above

Cc1cn([C@H]2C=C[C@@H](CO)O2)c(=O)[nH]c1=O
not listed: [10] | [13] | [14] | [15] | [16] | [17]
inactive: all other assays above

Cn1cnc2c1c(=O)[nH]c(=O)n2C
not listed: [10] | [13] | [14] | [15] | [16] | [17]
inactive: all other assays above

CC(=O)OCC(COC(C)=O)OC(C)=O
not listed: [13] | [14] | [15] | [16] | [17]
inactive: all other assays above

CSc1ccc(Oc2ccc(S(N)(=O)=O)cc2CN(C)C)cc1C
active: [11] 81.4 µM
not listed: [12] | [13] | [14] | [15] | [16] | [17]
inactive: all other assays above

CC(C)c1cccc(C(C)C)c1
inactive: [1] | [2] | [3] | [4] | [5] | [6] | TIMP1, TIMP1 (gene 7076) | [8] | [9] | [11]
